Rows were chosen to be rich in hits. Some 19% of all compounds tested hit in one or more screens of this group.
TDP1 cell noCPT: qHTS for Inhibitors of human tyrosyl-DNA phosphodiesterase 1 (TDP1): qHTS in cells in absence of CPT; 15% of 420,000 active; DT40 Tdp1-/- hTDP1 cells, no CPT, ATP luminescence, 48 h; Potency, µM (series often up to 46.2 µM), without a hit: at the highest dose activity change, negative = growth inhibition, usual class: inhibitors; AID 686978, 2013; also: potency is read from the fitted curve at half-maximal effect; nearly all actives have a fitted effect of over 55% in size
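DT40 Tdp1-/-;hTDP1 cells, no CPT (DMSO vehicle only), 400 cells/well; compounds pin-transferred; ≥48 hr, 37 °C; CellTiter-Glo 30 min RT dark, luminescence read.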
IL-1B inflam inh: qHTS for Inhibitors of Inflammasome Signaling: IL-1-beta AlphaLISA Primary Screen | activity change, % at 57.5 µM | 4.7% of 360,000 active | AID 743279, 2014 | THP-1 LPS/ATP IL-1B secretion, AlphaLISA, 16 h; stronger effect = lower value; in the data active = activity change below about -50%; inconclusive = mostly about -30% to -49%
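Secreted IL-1B measured by AlphaLISA bead assay after 16 h compound exposure of THP-1 cells; compounds (final up to 57.5 uM) added 1 h before LPS (250 ng/mL) and ATP (1.25 mM) stimulation; lower signal means less secretion.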
HT1080NT lethal: qHTS for induction of synthetic lethality in tumor cells producing 2HG: qHTS for the HT-1080-NT fibrosarcoma cell line; 1.6% of 360,000 active; AID 686970, 2013; Potency, µM (top dose mostly 46.1 µM), inactives show top-dose activity, negative = less viability, most hits filed as cytotoxic; HT-1080-NT fibrosarcoma viability, CellTiter-Glo ATP luminescence, 48 h;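 also: NT is the 2HG producing partner of a matched IDH1 knockdown line; potency is read from the fitted curve at half-maximal effect; 0% = DMSO-treated cells and -100% = media-only wells without cells; nearly all actives have a fitted effect of over 55% in size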
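A 48-hour cytotoxicity screen used HT-1080-NT cells plated 2 hours before compound delivery. ATP-based CellTiter-Glo luminescence measured viability, normalized to DMSO and no-cell controls.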
DT40 TDP1 CPT: qHTS for Inhibitors of human tyrosyl-DNA phosphodiesterase 1 (TDP1): qHTS in cells in presence of CPT. chicken DT40 Tdp1-/-;hTDP1 cells + 20 nM CPT, ATP luminescence, 48 h. Potency, µM (series often up to 46.2 µM), inactives show at the highest dose activity change, negative = growth inhibition, hits mostly inhibitors. 12% of 420,000 active; also: potency is read from the fitted curve at half-maximal effect; nearly all actives have a fitted effect of over 55% in size
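Cell growth measured by CellTiter-Glo luminescence after a minimum 48 h, 37 C compound exposure with 20 nM CPT in Tdp1-knockout DT40 cells stably expressing hTDP1, seeded 400/well; qHTS titration format.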
HT1080 IDH1KD tx: qHTS for induction of synthetic lethality in tumor cells producing 2HG: qHTS for the HT-1080-IDH1KD cell line. HT-1080 IDH1 knockdown viability, ATP luminescence, 48 h. Potency, µM (highest dose often 46.1 µM), for the others: at the highest dose activity, negative = toxicity, most hits filed as cytotoxic. 2% of 360,000 active;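 also: potency is read from the fitted curve at half-maximal effect; 0% = DMSO wells and -100% = cell-free medium wells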
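CellTiter-Glo luminescence after 48 h compound exposure at 37 degrees C of IDH1-knockdown HT-1080 cells in 5% FBS RPMI. %Activity scaled between DMSO wells and cell-free media wells, with curves fitted and assigned curve classes.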
* marks the source's active call; other numbers are inactive results; [ ] = remark or other dose. Unless noted, calls follow the shape of the dose curve; as a rule, active = well fitted curve in the direction sought with a large enough effect; inconclusive = small, poorly fitted or top-dose-only effect, or another doubt; inactive = no such curve, though single readings can be large; an effect the other way counts as inactive or inconclusive. Unless noted, % is scaled to controls: 0 for no effect and ±100 for the full control effect.

Results for CCN(CC)CCNC(=O)c1ccc(Cn2c(=O)c3cccn3c3cccnc32)cc1 ?
TDP1 cell noCPT: -7%; DT40 TDP1 CPT: 6%

What do the screens show for `COc1ccc(-n2nc(C(=O)N3CCC(C#N)CC3)c3c4ccccc4n(C)c3c2=O)cc1`?
TDP1 cell noCPT: -16%; IL-1B inflam inh: 47; HT1080NT lethal: 5%; DT40 TDP1 CPT: 2%; HT1080 IDH1KD tx: -3%

How did COC(=O)c1ccc(CNC(=O)Cn2cnc(C(=O)Nc3ccc(C)c(C)c3)n2)cc1 do in these assays?
TDP1 cell noCPT: -12%; IL-1B inflam inh: 12; HT1080NT lethal: 2%; DT40 TDP1 CPT: 1%; HT1080 IDH1KD tx: 7%

What do the screens show for `C[C@@H]1CN(Cc2ccc3c(c2)CN(C(=O)CN2CCOc4ccccc4C2)CCO3)C[C@H](C)O1`?
TDP1 cell noCPT: -23%; DT40 TDP1 CPT: -4%[9.04 µM]

How did COc1cc(-c2noc(C)c2C(=O)N[C@@H](CO)Cc2ccccc2)cc(OC)c1OC do in these assays?
TDP1 cell noCPT: inconclusive; IL-1B inflam inh: 17; HT1080NT lethal: 5%; DT40 TDP1 CPT: inconclusive; HT1080 IDH1KD tx: 7%

What do the screens show for `O=C(NCC(c1ccco1)N1CCc2ccccc2C1)c1ccc([N+](=O)[O-])cc1` (stereo unspecified)?
TDP1 cell noCPT: 23µM*; IL-1B inflam inh: 3; HT1080NT lethal: -9%; DT40 TDP1 CPT: inconclusive; HT1080 IDH1KD tx: -4%

What do the screens show for `CCN1CCN(C(=O)c2cc(COc3ccc4ncccc4c3)on2)CC1`?
TDP1 cell noCPT: 10µM*; IL-1B inflam inh: 19; HT1080NT lethal: -27%; DT40 TDP1 CPT: 16µM*; HT1080 IDH1KD tx: -1%

Results for Cc1ccc(Nc2ccc(N3CCN(C(=O)c4ccc([N+](=O)[O-])cc4Cl)CC3)nn2)cc1 ?
TDP1 cell noCPT: 18µM*; DT40 TDP1 CPT: 21µM*

Results for COCCCn1c(C)cc(C(=O)COC(=O)CCc2nc3ccccc3c(=O)[nH]2)c1C ?
TDP1 cell noCPT: 3%; IL-1B inflam inh: -76*; HT1080NT lethal: 10%; DT40 TDP1 CPT: 19%; HT1080 IDH1KD tx: -2%

Results for CCc1ccc(-n2c(=O)c3c4c(sc3n(Cc3cc(=O)n5c(C)cccc5n3)c2=O)CCC4)cc1 ?
TDP1 cell noCPT: 12µM*; DT40 TDP1 CPT: inconclusive

How did O=C(Nc1ccccc1O)c1cccc(NC(=O)c2ccco2)c1 do in these assays?
TDP1 cell noCPT: 13µM*; IL-1B inflam inh: 57; HT1080NT lethal: 8%; DT40 TDP1 CPT: 21µM*; HT1080 IDH1KD tx: -10%

How did COc1ccc(C(=O)N2CCC3(CC2)CN(c2ccccn2)C3)cc1 do in these assays?
TDP1 cell noCPT: inconclusive; DT40 TDP1 CPT: -10%

What do the screens show for `COCCC(=O)N1CCC(Oc2ccc(C(=O)N(C)C3CCCCC3)cc2)CC1`?
TDP1 cell noCPT: inconclusive; IL-1B inflam inh: 37; HT1080NT lethal: 6%; DT40 TDP1 CPT: -19%; HT1080 IDH1KD tx: 5%

What do the screens show for `C=C(C)COc1ccc(-c2n[nH]c(C)c2-c2ccc(OC)cc2)c(O)c1`?
TDP1 cell noCPT: inconclusive; IL-1B inflam inh: -51*; HT1080NT lethal: 21µM*; DT40 TDP1 CPT: inconclusive; HT1080 IDH1KD tx: 18µM*

What do the screens show for `CCC(C(=O)NC1CCCCC1)n1c(SCc2ccc(F)cc2)nc2ccncc21` (stereo unspecified)?
TDP1 cell noCPT: inconclusive; IL-1B inflam inh: 16; HT1080NT lethal: 0%; DT40 TDP1 CPT: inconclusive; HT1080 IDH1KD tx: -12%

Results for Fc1ccc(CN2CCCN(Cc3nc(-c4ccc5c(c4)OCO5)no3)CC2)cc1 ?
TDP1 cell noCPT: inconclusive; IL-1B inflam inh: -11; HT1080NT lethal: -12%; DT40 TDP1 CPT: inconclusive; HT1080 IDH1KD tx: 3%

Results for COC(=O)c1ccc(-n2c(C)cc(/C=N/Nc3nc(C)cc(=O)[nH]3)c2C)cc1 ?
TDP1 cell noCPT: 16µM*; IL-1B inflam inh: 13; HT1080NT lethal: 0%; DT40 TDP1 CPT: 15µM*; HT1080 IDH1KD tx: -13%

Screening results (PubChem)
